Test results from PubChem BioAssay.
Active and inactive are the calls of the source.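 The calls were made as follows, unless noted: active = compound raises GLP1 secretion from the human gut endocrine cells, with no numeric limit stated; inactive = the rest.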

Key:
[1] = Wnt pathway potentiators raising nuclear beta-catenin – imaging, WNT3A-conditioned medium, mouse C2C12, NPC library, primary screen (AID 1117326; in the data active = nuclear beta-catenin stimulation mostly above about 4.2%, no sharp cut-off; inactive = mostly below about 10%; also: reference of the scale not given here); conditions: stronger effect = higher value
[2] = stimulators of insulin release from INS-1E, primary screen, cell-based, 5 mM glucose, NPC library (AID 1117329;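 active = compound raises insulin release from rat beta cells at 5 mM glucose, no numeric limit stated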; also: reference of the scale not given here); conditions: rat INS-1E insulin secretion, at 10 µM, stronger effect = higher value
[3] = growth inhibition of GSK3B-pretreated HCT116 cells – cell-based, CellTiter-Glo, 0.2 to 20 µM (AID 1117336;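 active = compounds lowering colon cancer cell viability after pretreatment blocking the GSK3B kinase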); conditions: HCT116 viability after GSK3B inhibitor, at 20 µM, stronger effect = higher value
[4] = inhibition of endothelial tube formation, primary screen, imaging, VEGF stimulated, CD31 staining, tube area, NPC library (AID 1117340;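 active = compound that reduces growth-factor-driven endothelial tube area in a mixed cell culture, no cutoff stated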); conditions: VEGF-stimulated ADSC/ECFC co-culture, at 10 µM, stronger effect = higher value
[5] = GLP1 release stimulators, primary, NCI-H716, NPC library (AID 1117341); conditions: NCI-H716 cells, at 10 µM, stronger effect = higher value; also: reference of the scale not given here
[6] = HCT116 colon cancer cell growth inhibition, primary screen, CellTiter-Glo luminescence, NPC library (AID 1117342;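 active = compounds that lower survival of HCT116 colon cancer cells in the luminescence readout, no numeric limit stated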); conditions: at 20 µM (top of the series)
[7] = reduced SW480 viability measured with CellTiter-Glo, NPC library, primary (AID 1117343;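 active = compounds that lower viability of the colon cancer cells in the luminescence readout, with no numeric limit stated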); conditions: CellTiter-Glo luminescence; at 20 µM (top of the series)
[8] = NPC library primary testing for decreased DLD-1 cell viability via CellTiter-Glo (AID 1117346;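 active = compounds that lower survival of DLD-1 colon cancer cells in the luminescence readout, no cutoff given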); conditions: DLD-1 viability, CellTiter-Glo luminescence; at 20 µM (top of the series)

CC(=O)OC[C@H]1O[C@@](COC(C)=O)(O[C@H]2O[C@H](COC(C)=O)[C@@H](OC(C)=O)[C@H](OC(C)=O)[C@H]2OC(C)=O)[C@@H](OC(C)=O)[C@@H]1OC(C)=O
inactive: nuclear beta-catenin stimulation ([1]; at 10 µM) 0.3% | insulin secretion stimulation [2] -0.2% | viability decrease [3] -1% | tube area decrease [4] 0.8% | GLP1 secretion stimulation [5] -0.5% | inhibition of viability [6] 3.93% | viability decrease (inhibition) [7] 16.6% | viability decrease (inhibition) [8] -8%
-0.8%: nuclear beta-catenin stimulation ([1]; stimulation, at 2 µM)

O=Cc1ccc(O)c(O)c1O
active: viability decrease [3] 87.5% | viability decrease (inhibition) [7] 78.5%
inactive: nuclear beta-catenin stimulation ([1]; at 10 µM) 1.4% | insulin secretion stimulation [2] -1.7% | tube area decrease [4] 3.3% | GLP1 secretion stimulation [5] 3.4% | inhibition of viability [6] 44.2% | viability decrease (inhibition) [8] 36.5%
1.9%: nuclear beta-catenin stimulation ([1]; stimulation, at 2 µM)

CC(C)(C)c1nnc(NS(=O)(=O)c2ccc(N)cc2)s1
inactive: nuclear beta-catenin stimulation ([1]; at 10 µM) 0.1% | insulin secretion stimulation [2] 3.45% | viability decrease [3] 7.2% | tube area decrease [4] -5.2% | GLP1 secretion stimulation [5] 0.7% | inhibition of viability [6] -2.9% | viability decrease (inhibition) [8] -5.4%
-1.2%: nuclear beta-catenin stimulation ([1]; stimulation, at 2 µM)
active: viability decrease (inhibition) [7] 54.4%

CCCCCCCCCC(=O)O
inactive: nuclear beta-catenin stimulation ([1]; at 10 µM) -1.9% | insulin secretion stimulation [2] 3.3% | viability decrease [3] -11.4% | tube area decrease [4] -24.1% | GLP1 secretion stimulation [5] 1.6% | inhibition of viability [6] 7.9% | viability decrease (inhibition) [7] 49.5% | viability decrease (inhibition) [8] 4.9%
0.7%: nuclear beta-catenin stimulation ([1]; stimulation, at 2 µM)

N/C(=N\N=C\c1ccc(Cl)cc1)N/N=C/c1ccc(Cl)cc1
inactive: nuclear beta-catenin stimulation ([1]; at 10 µM) 0.5% | insulin secretion stimulation [2] -0.1% | GLP1 secretion stimulation [5] -3.3%
0.1%: nuclear beta-catenin stimulation ([1]; stimulation, at 2 µM)
active: viability decrease [3] 99.6% | tube area decrease [4] 108% | inhibition of viability [6] 99.3% | viability decrease (inhibition) [7] 103% | viability decrease (inhibition) [8] 102%

O=S1(=O)OC(c2ccc(O)cc2)(c2ccc(O)cc2)c2ccccc21
-1.3%: nuclear beta-catenin stimulation ([1]; stimulation, at 2 µM)
inactive: nuclear beta-catenin stimulation ([1]; at 10 µM) 0.1% | insulin secretion stimulation [2] 0.55% | viability decrease [3] 12.4% | tube area decrease [4] 2.5% | GLP1 secretion stimulation [5] -0.4% | inhibition of viability [6] 38.7% | viability decrease (inhibition) [7] -9.3% | viability decrease (inhibition) [8] 42.9%

NC(=O)COCCN1CCN(C(c2ccccc2)c2ccc(Cl)cc2)CC1 (stereo not given)
1.4%: nuclear beta-catenin stimulation ([1]; stimulation, at 2 µM)
inactive: nuclear beta-catenin stimulation ([1]; at 10 µM) -0.4% | insulin secretion stimulation [2] 1.7% | viability decrease [3] -1.7% | tube area decrease [4] 9.8% | GLP1 secretion stimulation [5] 2.2% | inhibition of viability [6] 7.4% | viability decrease (inhibition) [7] -24.9% | viability decrease (inhibition) [8] -5.9%

CC(=O)SCC(CC(=O)c1ccc(C)cc1)C(=O)O (stereo not given)
inactive: nuclear beta-catenin stimulation ([1]; at 10 µM) 0.5% | insulin secretion stimulation [2] 2.9% | viability decrease [3] -5.5% | tube area decrease [4] -18.7% | GLP1 secretion stimulation [5] 1.4% | inhibition of viability [6] -12.2% | viability decrease (inhibition) [7] -19.1% | viability decrease (inhibition) [8] -15.2%
-0.4%: nuclear beta-catenin stimulation ([1]; stimulation, at 2 µM)

CCOC(=O)[C@@H](N)CS
-1%: nuclear beta-catenin stimulation ([1]; stimulation, at 2 µM)
active: GLP1 secretion stimulation [5] 21%
inactive: nuclear beta-catenin stimulation ([1]; at 10 µM) -2% | insulin secretion stimulation [2] 2.3% | viability decrease [3] -17.1% | tube area decrease [4] 2.3% | inhibition of viability [6] -5.6% | viability decrease (inhibition) [7] 34.7% | viability decrease (inhibition) [8] 4.2%

CCCCCCCCCCCCOS(=O)(=O)O
inactive: nuclear beta-catenin stimulation ([1]; at 10 µM) 2.3% | insulin secretion stimulation [2] 0.9% | viability decrease [3] -7.5% | tube area decrease [4] 4.9% | GLP1 secretion stimulation [5] 15.2% | inhibition of viability [6] -7.97% | viability decrease (inhibition) [7] -57.7% | viability decrease (inhibition) [8] -12.9%
1.9%: nuclear beta-catenin stimulation ([1]; stimulation, at 2 µM)

CC1c2ccccc2CN1NC(=O)c1ccc(Cl)c(S(N)(=O)=O)c1 (stereo not given)
active: viability decrease (inhibition) [7] -21.1%
inactive: nuclear beta-catenin stimulation ([1]; at 10 µM) 1.2% | insulin secretion stimulation [2] 1.65% | viability decrease [3] 26.4% | tube area decrease [4] -9.7% | GLP1 secretion stimulation [5] -1.8% | inhibition of viability [6] 1.4% | viability decrease (inhibition) [8] -10.8%
4.6%: nuclear beta-catenin stimulation ([1]; stimulation, at 2 µM)

Cc1ncc(CO)c(CN)c1O
active: viability decrease (inhibition) [7] 91.3%
2.3%: nuclear beta-catenin stimulation ([1]; stimulation, at 2 µM)
inactive: nuclear beta-catenin stimulation ([1]; at 10 µM) 1.3% | insulin secretion stimulation [2] 0.6% | viability decrease [3] 4.25% | tube area decrease [4] -13.4% | GLP1 secretion stimulation [5] 0.1% | inhibition of viability [6] -3.2% | viability decrease (inhibition) [8] 9.5%

CCOC(=O)OCC/C(SC(=O)OCC)=C(\C)N(C=O)Cc1cnc(C)nc1N
inactive: nuclear beta-catenin stimulation ([1]; at 10 µM) 1.8% | insulin secretion stimulation [2] 1.5% | viability decrease [3] 2.5% | tube area decrease [4] -11% | GLP1 secretion stimulation [5] 2.9% | inhibition of viability [6] -0.4% | viability decrease (inhibition) [7] -22.7% | viability decrease (inhibition) [8] -10.1%
0.3%: nuclear beta-catenin stimulation ([1]; stimulation, at 2 µM)

CCN(CC)CC(=O)OCC(=O)[C@@]1(O)CC[C@H]2[C@@H]3CCC4=CC(=O)CC[C@]4(C)[C@H]3[C@@H](O)C[C@@]21C
-0.8%: nuclear beta-catenin stimulation ([1]; stimulation, at 2 µM)
inactive: nuclear beta-catenin stimulation ([1]; at 10 µM) -0.5% | insulin secretion stimulation [2] -0.5% | viability decrease [3] -24.6% | tube area decrease [4] 0.8% | GLP1 secretion stimulation [5] 1.1% | inhibition of viability [6] -15.9% | viability decrease (inhibition) [7] 37.2% | viability decrease (inhibition) [8] -9.9%

O=C(OCc1ccccc1)c1ccc(O)cc1
inactive: nuclear beta-catenin stimulation ([1]; at 10 µM) 4.1% | insulin secretion stimulation [2] 0.1% | viability decrease [3] -24.5% | tube area decrease [4] -8.2% | GLP1 secretion stimulation [5] 0.1% | inhibition of viability [6] 16.1% | viability decrease (inhibition) [7] 12.9% | viability decrease (inhibition) [8] 14.4%
-0.1%: nuclear beta-catenin stimulation ([1]; stimulation, at 2 µM)
